# Measured values taken from PubChem BioAssay.
# Activity calls are given as the source filed them. Unless noted, no stated cut-off is given here; in the data, active means inhibition above about 80%; inactive means the rest.
# What was measured:
# [1] = viability rescue of complex I mutant cybrids, primary screen, cell-based, galactose medium, ATP luminescence (AID 1645843;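 active means z-score of at least 1.8 in each of two replicates, scored against plate mean and spread of sample wells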;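 further: positive z means more ATP and so rescue of galactose-driven cybrid death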); conditions: complex I mutant cybrid cells, 72 h, stronger effect = higher value
# [2] = circadian clock period modulators, cell-based, LOPAC library, luminescence reporter (AID 2774; call rule not given here;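 further: values are relative to mean of DMSO wells on each plate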); conditions: circadian reporter cells, at 7 µM, actives lie on both sides
# [3] = antimalarial activity against Dd2 strain (AID 2302;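 active means growth inhibition above 50% at the single 2 µM test dose, taken to imply half-maximal potency below 2 µM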;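 further: 0% = DMSO untreated growth and 100% = chloroquine plus artemisinin killed control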); conditions: P. falciparum Dd2 in RBCs, LDH growth readout, 72 h; at 2 µM; stronger effect = higher value
# [4] = HepG2 cytotoxicity, primary screen, cytotoxicity control for P. falciparum antimalarial project, cell-based, ATP luminescence (AID 2303;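 active means inhibition above 50%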;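 further: 0% = DMSO wells and 100% = digitonin-killed cells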); conditions: HepG2 viability, 24-48 h, at 10 µM, stronger effect = higher value
# [5] = molecular target: L-lactate dehydrogenase (Plasmodium falciparum (isolate CDC / Honduras)) (UniProt Q27743); test: PfLDH activity inhibition – cell lysate, 3D7 strain, counter-screen for P. falciparum growth inhibition project (AID 2304; call rule not given here;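 further: 0% = vehicle and 100% = reference inhibitor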); conditions: P. falciparum 3D7 crude extract, LDH APAD/NBT absorbance; at 2 µM; stronger effect = higher value
# Chain of L-lactate dehydrogenase (Plasmodium falciparum (isolate CDC / Honduras)) (Q27743 whole entry, looked up): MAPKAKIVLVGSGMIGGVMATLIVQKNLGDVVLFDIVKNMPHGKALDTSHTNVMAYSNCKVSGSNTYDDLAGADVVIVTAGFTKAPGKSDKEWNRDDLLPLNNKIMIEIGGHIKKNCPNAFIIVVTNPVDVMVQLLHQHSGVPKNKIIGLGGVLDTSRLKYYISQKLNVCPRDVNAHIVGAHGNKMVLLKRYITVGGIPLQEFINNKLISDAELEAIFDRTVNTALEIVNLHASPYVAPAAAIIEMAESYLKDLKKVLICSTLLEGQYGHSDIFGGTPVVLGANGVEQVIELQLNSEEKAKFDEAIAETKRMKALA
# [6] = inhibition of 3D7 malaria parasite growth – strain 3D7 (AID 2306; call rule not given here;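 further: 0% = DMSO wells and 100% = chloroquine plus artemisinin control wells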); conditions: P. falciparum 3D7 erythrocytic growth, LDH absorbance, 72 h; at 2 µM; stronger effect = higher value
# [7] = LFS_MB_P medulloblastoma growth inhibition, cell-based, chromothripsis tumors, cisplatin or BGB combos (AID 1671449); conditions: LFS_MB_P medulloblastoma cells;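 further: cells exposed for 96 hours; 0% = vehicle DMSO and 100% = killing by high DMSO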
# [8] = HDN33 neuroblastoma growth inhibition, cell-based, chromothripsis tumors, cisplatin or BGB combos (AID 1671450); conditions: HDN33 neuroblastoma cells, stronger effect = higher value;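 further: cells exposed to compound for four days; 0% = vehicle DMSO and 100% = cell killing by high DMSO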
# [9] = ICB984 medulloblastoma cell growth inhibition, synergistic combos for chromothripsis tumors, cisplatin or BGB combos (AID 1671451; call rule not given here;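 further: cells exposed for 96 hours before readout; 0% = vehicle DMSO and 100% = killing by high DMSO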); conditions: ICB984 medulloblastoma cells, drug combinations, stronger effect = higher value
# [10] = LFS_MB_1R medulloblastoma cell growth inhibition, synergistic combos for chromothripsis tumors, cisplatin or BGB combos (AID 1671452); conditions: LFS_MB_1R medulloblastoma cells, stronger effect = higher value;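 further: cells exposed for 96 hours before readout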
# [11] = HTB85 osteosarcoma cell growth inhibition, synergistic combos for chromothripsis tumors, BGB or cisplatin IC20 combos (AID 1671453); conditions: HTB85 osteosarcoma cells, drug combinations, stronger effect = higher value;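 further: cells exposed for 96 hours before readout; 0% = vehicle DMSO and 100% = high DMSO killing control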
# [12] = CRL2098 osteosarcoma cell growth inhibition, synergistic combos for chromothripsis tumors, BGB or cisplatin IC20 combos (AID 1671454); conditions: CRL2098 osteosarcoma cells, drug combinations, stronger effect = higher value;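 further: cells exposed for 96 h before readout; 0% = vehicle DMSO and 100% = killing by high DMSO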
# [13] = HD-MB03 medulloblastoma cell growth inhibition, synergistic combos for chromothripsis tumors, BGB or cisplatin IC20 combos (AID 1671455; in the data active means inhibition above about 83%;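 further: 0% = vehicle DMSO and 100% = high DMSO as cytotoxic control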); conditions: HD-MB03 medulloblastoma cells, stronger effect = higher value
# [14] = UWB1.289 ovarian carcinoma cell growth inhibition, synergistic combos for chromothripsis tumors, BGB or cisplatin combos (AID 1671456); conditions: UWB1.289 ovarian carcinoma cells, stronger effect = higher value;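 further: cells exposed to compound for four days; 0% = vehicle DMSO and 100% = killing by high DMSO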
# [15] = LFS_MB_2R medulloblastoma cell growth inhibition, synergistic combos for chromothripsis tumors, cisplatin combos (AID 1671457); conditions: LFS_MB_2R medulloblastoma cells, stronger effect = higher value;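 further: cells exposed to compound for four days before readout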
# [16] = MDA-MB-436 breast carcinoma cell growth inhibition, synergistic combos for chromothripsis tumors, BGB or cisplatin combos (AID 1671458; call rule not given here;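 further: cells exposed for 96 hours; 0% = vehicle DMSO and 100% = killing by high DMSO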); conditions: MDA-MB-436 breast carcinoma growth inhibition, drug combinations, stronger effect = higher value
# [17] = UWB1.289_BRCA1 ovarian cancer growth, cell-based, BGB or cisplatin combinations (AID 1671459); conditions: UWB1.289 BRCA1 ovarian carcinoma, drug combinations, stronger effect = higher value
# [18] = human astrocyte viability loss, single and combined drugs, cytotoxicity control for chromothriptic childhood tumor combination screen, cell-based, BGB or cisplatin IC20 combos (AID 1671460); conditions: Human astrocytes, drug combinations, stronger effect = higher value;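 further: cells exposed to compounds for 96 hours before viability readout; 0% = vehicle and 100% = killing control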
# [19] = growth inhibition of BT084 medulloblastoma cells, cell-based, ICGC_MB145, cisplatin and BGB IC40 combos (AID 1671461); conditions: drug combinations, stronger effect = higher value;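 further: cells exposed to drugs for 96 hours; 0% = vehicle DMSO and 100% = high DMSO full killing control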
# [20] = growth inhibition of RCMB18 medulloblastoma cells, cell-based, cisplatin and BGB IC40 combos (AID 1671462); conditions: stronger effect = higher value;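 further: cells exposed to compound for four days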
# [21] = growth inhibition of CRL1545 osteosarcoma cells, cell-based, cisplatin and BGB IC20 combos (AID 1671464); conditions: stronger effect = higher value;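 further: cells exposed to compound for 96 hours before readout; 0% = vehicle DMSO and 100% = high DMSO killing control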
# [22] = measured here: combination with BGB IC40, at 0.05 µM
# [23] = measured here: with BGB IC20 combination, at 0.5 µM
# [24] = measured here: with cisplatin IC20 combination, at 0.5 µM
# [25] = measured here: combination with cisplatin, at 0.5 µM
# [26] = measured here: combination with cisplatin, at 5 µM
structure (smiles),measurement,setting,value
CN1CCC(N(C)CCC2CCOCC2)CC1,z-score,[1],0.38 (inactive)
COc1cc(C[C@@H](C)N)c(OC)cc1I,period change,[2],-0.225 h (inactive)
COC(=O)/C=C/c1ccc(CC(C)NCC(O)c2cccc(C(F)(F)F)c2)cc1 (centres undefined),growth inhibition,[3],96% (active)
same,inhibition,[4],16% (inactive)
same,inhibition,[5],0% (inactive)
same,growth inhibition,[6],97% (active)
CC1(C)C(C(=O)Nc2ccc(S(=O)(=O)c3ccc(NC(=O)C4C(C)(C)C4(C)C)cc3)cc2)C1(C)C,inhibition,"[7]; at 0.5 µM, stronger effect = higher value",-7.93% (inactive)
same,inhibition,"[7]; measured here: combination with BGB IC20, at 0.005 µM",-18.4%
same,inhibition,"[7]; measured here: combination with BGB IC40, at 0.005 µM",-46.1%
same,inhibition,[7]; [22],-26.3%
same,inhibition,"[7]; measured here: combination with cisplatin, at 0.5 µM, stronger effect = higher value",-30.9%
same,inhibition,"[7]; measured here: combination with cisplatin, at 5 µM, stronger effect = higher value",-41.5%
same,inhibition,"[8]; BGB combo, at 5 µM",-17.4%
same,inhibition,[8]; at 0.5 µM,-53.9% (inactive)
same,inhibition,"[8]; cisplatin combo, at 5 µM",-66.6%
same,inhibition,[8]; [23],-56.4%
same,inhibition,[8]; [24],-51.1%
same,inhibition,"[8]; single agent, at 5 µM",-24.6%
same,inhibition,"[9]; BGB IC20 combo, at 0.005 µM",-19.6%
same,inhibition,"[9]; BGB IC40 combo, at 0.005 µM",-21.6%
same,inhibition,"[9]; BGB IC40 combo, at 0.05 µM",0.527%
same,inhibition,[9]; at 0.5 µM,-22.6% (inactive)
same,inhibition,"[9]; cisplatin combo, at 0.05 µM",-4.5%
same,inhibition,"[9]; cisplatin combo, at 0.5 µM",-42.3%
same,inhibition,"[9]; cisplatin combo, at 5 µM",-31.4%
same,inhibition,"[9]; measured here: 5 uM single agent, at 5 µM",-26.8%
same,inhibition,[10]; at 0.5 µM,-36.5% (inactive)
same,inhibition,[10]; [22],-27.2%
same,inhibition,[10]; [25],-46.1%
same,inhibition,[10]; [26],-61.4%
same,inhibition,[11]; at 0.5 µM,-37.5% (inactive)
same,inhibition,"[11]; measured here: with BGB IC20, at 0.5 µM",-37%
same,inhibition,"[11]; measured here: with BGB IC20, at 5 µM",-16.1%
same,inhibition,"[11]; measured here: with cisplatin IC20, at 0.5 µM",-31.9%
same,inhibition,"[11]; measured here: with cisplatin IC20, at 5 µM",-19.7%
same,inhibition,"[11]; single agent, at 5 µM",-8.34%
same,inhibition,[12]; at 0.5 µM,-53.9% (inactive)
same,inhibition,"[12]; measured here: combination with BGB at IC20, at 0.5 µM",-51.4%
same,inhibition,"[12]; measured here: combination with cisplatin at IC20, at 0.5 µM",-77.7%
same,inhibition,[13]; at 0.5 µM,-19.9% (inactive)
same,inhibition,"[13]; measured here: combo with BGB at IC20, at 0.5 µM",-12.1%
same,inhibition,"[13]; measured here: combo with cisplatin at IC20, at 0.5 µM",-33.5%
same,inhibition,[14]; at 0.5 µM,-16.5% (inactive)
same,inhibition,"[14]; measured here: inhibition with BGB combination, at 0.05 µM",-34%
same,inhibition,"[14]; measured here: inhibition with cisplatin combination, at 0.05 µM",-37.9%
same,inhibition,[15]; at 0.5 µM,-14.5% (inactive)
same,inhibition,[15]; [25],-16.8%
same,inhibition,[15]; [26],-6.76%
same,inhibition,[16]; at 0.5 µM,-18.2% (inactive)
same,inhibition,"[16]; measured here: BGB combination, at 0.5 µM",-21%
same,inhibition,"[16]; measured here: BGB combination, at 5 µM",-4.44%
same,inhibition,"[16]; measured here: cisplatin combination, at 0.5 µM",-40.7%
same,inhibition,"[16]; measured here: cisplatin combination, at 5 µM",-26%
same,inhibition,"[17]; BGB combination, concentration series, at 5 µM",2.97%
same,inhibition,[17]; at 0.5 µM,-24.5% (inactive)
same,inhibition,"[17]; cisplatin combination, concentration series, at 5 µM",-16%
same,inhibition,[18]; at 0.5 µM,4.8% (inactive)
same,inhibition,"[18]; measured here: combo with BGB IC20, at 0.5 µM",12.4%
same,inhibition,"[18]; measured here: combo with cisplatin IC20, at 0.5 µM",-16.1%
same,inhibition,[19]; at 0.5 µM,-6.8% (inactive)
same,inhibition,"[19]; cisplatin combination, at 0.5 µM",-4.81%
same,inhibition,"[19]; cisplatin combination, at 5 µM",-82%
same,inhibition,"[19]; measured here: BGB IC40 combination 0.05 uM, at 0.05 µM",-20.9%
same,inhibition,"[19]; single agent, at 5 µM",2.54%
same,inhibition,[20]; at 0.5 µM,-8.5% (inactive)
same,inhibition,"[20]; cisplatin combo, at 5 µM",-42.1%
same,inhibition,"[20]; measured here: BGB IC40 combination, at 0.05 µM",3.16%
same,inhibition,[20]; [25],-23.3%
same,inhibition,"[20]; single agent, at 5 µM",22.7%
same,inhibition,[21]; at 0.5 µM,-34.4% (inactive)
same,inhibition,[21]; [23],-61.8%
same,inhibition,[21]; [24],-22.6%
same,inhibition,"[21]; single agent, at 0.05 µM",-37.3%
same,inhibition,"[21]; single agent, at 5 µM",14.2%
